Experimental data taken from ChEMBL document CHEMBL4513146, “CO-ADD screening of Karazin Kharkiv National University (Ukraine) compounds”.
Measured potencies and affinities stand elsewhere.

Tests used:
Klebsiella pneumoniae = details: Concentration 32 ug.mL-1;; ASSAY_TEST Inhibition of Bacterial Growth; detection method Absorption (OD600); MEDIA CAMHB; plate type 384well; NBS; CORNING #3640; time 18 hr
Candida albicans = details: Concentration 32 ug.mL-1; ASSAY_TEST Inhibition of Fungal Growth; detection method Absorption (OD530)
Cryptococcus neoformans = details: Concentration 32 ug.mL-1; ASSAY_TEST Inhibition of Fungal Growth; detection method Resazurin; Absorption (OD600-OD570); plate type 384well; NBS; CORNING #3640

Row | Structure (SMILES) | Inhibition (Klebsiella pneumoniae) [%] | Inhibition (Candida albicans) [%] | Inhibition (Cryptococcus neoformans) [%]
1 | COc1ccccc1-n1ccn2c(SCc3cccc(F)c3)nnc2c1=O | 7.21 | 2.05 | -9.16
2 | COc1cccc(-c2noc(Cn3nc4ccc(-c5ccccc5)nn4c3=O)n2)c1OC | 1.06 | 2.21 | -2.99
3 | Cc1cccc(NC(=O)CSc2nnc3c4cc(-c5ccc(F)cc5)nn4ccn23)c1C | 0.2 | 1.75 | -21.34
4 | COc1cc(NC(=O)Cn2nc3ccc(-c4ccc(Cl)cc4)nn3c2=O)cc(OC)c1 | 6.35 | 1.47 | -13.03
5 | O=c1c2sccc2n2c(=O)n(Cc3ccccc3F)nc2n1Cc1cccs1 | -1.85 | 38.88 | -22.09
6 | O=C(Cn1nc2c(N3CCOCC3)nccn2c1=O)NCc1cc(F)cc(F)c1 | 6.28 | 4.54 | -8.22
7 | COc1ccc(C(=O)CSc2nnc3c(=O)n(-c4ccc(F)cc4)ccn23)cc1OC | 11.15 | 4.19 | -8.42
8 | COc1ccc(-c2cc3c4nn(CC(=O)Nc5ccc(C)cc5)c(=O)n4ccn3n2)cc1 | 7.98 | 8.11 | -26.93
9 | COc1ccc(N(Cc2cccc(F)c2)S(=O)(=O)c2ccc3nncn3c2)cc1 | 25.01 | 3.57 | -1.54
10 | CCc1nnc2c(SCC(=O)Nc3cccc(OC)c3)nc3ccccc3n12 | 3.16 | 3.37 | -8.02
11 | COc1cccc(-c2noc(Cn3nc4ccc(-c5ccc(C)c(C)c5)nn4c3=O)n2)c1OC | 9.19 | -0.69 | -10.63
12 | COC(=O)c1ccc(CN(c2ccc(C)cc2)S(=O)(=O)c2ccc3nnc(C)n3c2)o1 | 8.84 | 0.1 | -13.09
13 | CCCc1nnc2c(=O)n(CC(=O)Nc3ccc(Br)cc3F)c3ccccc3n12 | -10.52 | 6.6 | -24.08
14 | CCOc1ccc(-n2ccn3c(SCC(=O)c4cc(C)c(C)cc4C)nnc3c2=O)cc1 | 2.47 | 2.99 | -7.59
15 | COC(=O)c1ccc(NC(=O)CSc2nnc3ccc(C(=O)Nc4cccc(F)c4)cn23)cc1 | 4.63 | 2.52 | -5.98
16 | Cc1ccc(Oc2nccn3c(=O)n(CC(=O)NCCC4=CCCCC4)nc23)cc1 | 12.14 | 4.38 | -9.17
17 | CCOc1ccc(C(=O)Cn2nc3n(CCC(C)C)c(=O)c4sccc4n3c2=O)cc1 | 4.69 | 2.69 | -12.75
18 | Cc1c(Cl)cccc1-n1ccn2c(=S)[nH]nc2c1=O | 8.12 | 2.5 | -13.36
19 | Cc1cccc(NC(=O)Cn2nc3c4cc(-c5ccc(Cl)cc5)nn4ccn3c2=O)c1 | 1.22 | 16.29 | -21.44
20 | Cc1nnc2c(=O)n(CC(=O)NC3CCCC3)c3ccccc3n12 | 6.01 | 0.18 | -17.78
21 | COC(=O)c1ccc(NC(=O)Cn2nc3c(Oc4ccccc4C)nccn3c2=O)cc1 | -1.16 | 1.31 | -4.07
22 | CCc1nnc2c(S(=O)(=O)N(Cc3cc(F)cc(F)c3)c3ccc(F)cc3)cccn12 | -0.25 | 4.45 | -8.28
